Measured values: publication PMC8384837, “Expanding the binding specificity for RNA recognition by a PUF domain”

Experiments:
Assay in all cases: yeast three-hybrid, YBZ-1, SC-Leu-His + 0.5 mM 3-AT, 4 days
Conditions in all cases: tags: N-Gal4 AD-HA kept; label: inside an RPR1-promoter hybrid RNA with tandem MS2 sites; ssRNA
[1] = target: PUM1 PUF domain R5-TRV (Homo sapiens, UniProt Q14671 828-1176, C1007T;Q1011V)
Procedure, shortened: (§1)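 Matching RNA elements and Pumilio-1 PUF domain libraries, randomized at the three base-contacting residues of every repeat, were co-expressed from a centromeric plasmid in strain YBZ-1 (LexA–MS2 coat fusion, HIS3 reporter). The repeat regions were PCR-amplified and Illumina-sequenced from cells grown four days on SC-Leu (input) or SC-Leu-His + 0.5 mM 3-AT (selection). The interaction score is the log change in variant frequency from input to selection. It is computed in log2, with a pseudocount of 1 for absent variants.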

[2] = target: PUM1 PUF domain R1-RTR (Homo sapiens, UniProt Q14671 828-1176, S863R;R864T;Q867R)
Procedure, shortened: as §1

[3] = target: PUM1 PUF domain R1-VKK (Homo sapiens, UniProt Q14671 828-1176, S863V;R864K;Q867K)
Procedure, shortened: as §1

[4] = target: PUM1 PUF domain R7-RRS (Homo sapiens, UniProt Q14671 828-1176, S1079R;N1080R;E1083S)
Procedure, shortened: as §1

[5] = target: PUM1 PUF domain R7-AVK (Homo sapiens, UniProt Q14671 828-1176, S1079A;N1080V;E1083K)
Procedure, shortened: as §1

[6] = target: PUM1 PUF domain R7-QSN (Homo sapiens, UniProt Q14671 828-1176, S1079Q;N1080S;E1083N)
Procedure, shortened: as §1

[7] = target: PUM1 PUF domain R7-KVV (Homo sapiens, UniProt Q14671 828-1176, S1079K;N1080V;E1083V)
Procedure, shortened: as §1

[8] = target: PUM1 PUF domain R2-VFR (Homo sapiens, UniProt Q14671 828-1176, N899V;Y900F;Q903R)
Procedure, shortened: as §1

[9] = target: PUM1 PUF domain R2-VHP (Homo sapiens, UniProt Q14671 828-1176, N899V;Y900H;Q903P)
Procedure, shortened: as §1

[10] = target: PUM1 PUF domain R7-KHF (Homo sapiens, UniProt Q14671 828-1176, S1079K;N1080H;E1083F)
Procedure, shortened: as §1

[11] = target: PUM1 PUF domain R3-CRD (Homo sapiens, UniProt Q14671 828-1176, Q939D)
Procedure, shortened: as §1

[12] = target: PUM1 PUF domain R3-RNA (Homo sapiens, UniProt Q14671 828-1176, C935R;R936N;Q939A)
Procedure, shortened: as §1

[13] = target: PUM1 PUF domain R8-IWR (Homo sapiens, UniProt Q14671 828-1176, N1122I;Y1123W;Q1126R)
Procedure, shortened: as §1

[14] = target: PUM1 PUF domain R8-CYR (Homo sapiens, UniProt Q14671 828-1176, N1122C;Q1126R)
Procedure, shortened: as §1

[15] = target: PUM1 PUF domain R8-AYR (Homo sapiens, UniProt Q14671 828-1176, N1122A;Q1126R)
Procedure, shortened: as §1

[16] = target: PUM1 PUF domain R2-RKW (Homo sapiens, UniProt Q14671 828-1176, N899R;Y900K;Q903W)
Procedure, shortened: as §1

[17] = target: PUM1 PUF domain R4-ARM (Homo sapiens, UniProt Q14671 828-1176, N971A;H972R;Q975M)
Procedure, shortened: as §1

[18] = target: PUM1 PUF domain R1-RNQ (Homo sapiens, UniProt Q14671 828-1176, S863R;R864N)
Procedure, shortened: as §1

[19] = target: PUM1 PUF domain R4-PTC (Homo sapiens, UniProt Q14671 828-1176, N971P;H972T;Q975C)
Procedure, shortened: as §1

[20] = target: PUM1 PUF domain R4-SNY (Homo sapiens, UniProt Q14671 828-1176, N971S;H972N;Q975Y)
Procedure, shortened: as §1

PUM1 PUF domain R8-CYR, sequence (Q14671 828-1176 N1122C/Q1126R): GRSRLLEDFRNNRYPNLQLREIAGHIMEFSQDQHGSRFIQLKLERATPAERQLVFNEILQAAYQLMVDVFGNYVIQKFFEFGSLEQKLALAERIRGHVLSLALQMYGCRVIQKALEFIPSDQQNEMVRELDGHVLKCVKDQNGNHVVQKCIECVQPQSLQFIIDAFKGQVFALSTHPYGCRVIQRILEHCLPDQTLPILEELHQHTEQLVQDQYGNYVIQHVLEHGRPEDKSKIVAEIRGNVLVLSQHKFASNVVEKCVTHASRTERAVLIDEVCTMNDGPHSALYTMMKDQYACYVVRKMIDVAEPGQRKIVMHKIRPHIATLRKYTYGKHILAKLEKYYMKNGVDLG
PUM1 PUF domain R5-TRV, sequence (Q14671 828-1176 C1007T/Q1011V): as the sequence (Q14671 828-1176 N1122C/Q1126R) above, with C180T, Q184V, C295N, R299Q counted along it
PUM1 PUF domain R8-AYR, sequence (Q14671 828-1176 N1122A/Q1126R): as the sequence (Q14671 828-1176 N1122C/Q1126R) above, with C295A counted along it
PUM1 PUF domain R7-QSN, sequence (Q14671 828-1176 S1079Q/N1080S/E1083N): as the sequence (Q14671 828-1176 N1122C/Q1126R) above, with S252Q, N253S, E256N, C295N, R299Q counted along it
PUM1 PUF domain R7-KHF, sequence (Q14671 828-1176 S1079K/N1080H/E1083F): as the sequence (Q14671 828-1176 N1122C/Q1126R) above, with S252K, N253H, E256F, C295N, R299Q counted along it
PUM1 PUF domain R7-KVV, sequence (Q14671 828-1176 S1079K/N1080V/E1083V): as the sequence (Q14671 828-1176 N1122C/Q1126R) above, with S252K, N253V, E256V, C295N, R299Q counted along it
PUM1 PUF domain R2-RKW, sequence (Q14671 828-1176 N899R/Y900K/Q903W): as the sequence (Q14671 828-1176 N1122C/Q1126R) above, with N72R, Y73K, Q76W, C295N, R299Q counted along it
PUM1 PUF domain R1-RNQ, sequence (Q14671 828-1176 S863R/R864N): as the sequence (Q14671 828-1176 N1122C/Q1126R) above, with S36R, R37N, C295N, R299Q counted along it
PUM1 PUF domain R1-VKK, sequence (Q14671 828-1176 S863V/R864K/Q867K): as the sequence (Q14671 828-1176 N1122C/Q1126R) above, with S36V, R37K, Q40K, C295N, R299Q counted along it
PUM1 PUF domain R3-RNA, sequence (Q14671 828-1176 C935R/R936N/Q939A): as the sequence (Q14671 828-1176 N1122C/Q1126R) above, with C108R, R109N, Q112A, C295N, R299Q counted along it
PUM1 PUF domain R2-VFR, sequence (Q14671 828-1176 N899V/Y900F/Q903R): as the sequence (Q14671 828-1176 N1122C/Q1126R) above, with N72V, Y73F, Q76R, C295N, R299Q counted along it
PUM1 PUF domain R2-VHP, sequence (Q14671 828-1176 N899V/Y900H/Q903P): as the sequence (Q14671 828-1176 N1122C/Q1126R) above, with N72V, Y73H, Q76P, C295N, R299Q counted along it

GGCUAGAACUAGUGGAUCCCCCGGCGCCCGGCGGCUCGAGCCCGGGUAAGUGUGAAUAGUCUGCAUGCCGCCGGGCGCCAUGCCUGCAGGUCGACUCUAGAAAACAUG
binding signal [1]: 3.38 log2 enrichment (interaction score)

GGCUAGAACUAGUGGAUCCCCCGGCGCCCGGCGGCUCGAGCCCGGGUAAGUGUAAAUUGUCUGCAUGCCGCCGGGCGCCAUGCCUGCAGGUCGACUCUAGAAAACAUG
binding signal [2]: 2.2 log2 enrichment (interaction score)
binding signal [3]: 2.11 log2 enrichment (interaction score)

GGCUAGAACUAGUGGAUCCCCCGGCGCCCGGCGGCUCGAGCCCGGGUAAGUUUAAAUAGUCUGCAUGCCGCCGGGCGCCAUGCCUGCAGGUCGACUCUAGAAAACAUG
binding signal [4]: 4.29 log2 enrichment (interaction score)
binding signal [5]: 4.11 log2 enrichment (interaction score)
binding signal [6]: 4.28 log2 enrichment (interaction score)
binding signal [7]: 2.62 log2 enrichment (interaction score)

GGCUAGAACUAGUGGAUCCCCCGGCGCCCGGCGGCUCGAGCCCGGGUAAGUGUAAAAAGUCUGCAUGCCGCCGGGCGCCAUGCCUGCAGGUCGACUCUAGAAAACAUG
binding signal [8]: 5.64 log2 enrichment (interaction score)
binding signal [9]: 2.73 log2 enrichment (interaction score)

GGCUAGAACUAGUGGAUCCCCCGGCGCCCGGCGGCUCGAGCCCGGGUAAGUCUAAAUAGUCUGCAUGCCGCCGGGCGCCAUGCCUGCAGGUCGACUCUAGAAAACAUG
binding signal [4]: 4.47 log2 enrichment (interaction score)
binding signal [10]: 2.94 log2 enrichment (interaction score)

GGCUAGAACUAGUGGAUCCCCCGGCGCCCGGCGGCUCGAGCCCGGGUAAGUGUAAUUAGUCUGCAUGCCGCCGGGCGCCAUGCCUGCAGGUCGACUCUAGAAAACAUG
binding signal [11]: 1.14 log2 enrichment (interaction score)
binding signal [12]: 3.87 log2 enrichment (interaction score)

GGCUAGAACUAGUGGAUCCCCCGGCGCCCGGCGGCUCGAGCCCGGGUAAGCGUAAAUAGUCUGCAUGCCGCCGGGCGCCAUGCCUGCAGGUCGACUCUAGAAAACAUG
binding signal [13]: 5.25 log2 enrichment (interaction score)
binding signal [14]: 4.19 log2 enrichment (interaction score)
binding signal [15]: 4.07 log2 enrichment (interaction score)

GGCUAGAACUAGUGGAUCCCCCGGCGCCCGGCGGCUCGAGCCCGGGUAAGUGUAAAGAGUCUGCAUGCCGCCGGGCGCCAUGCCUGCAGGUCGACUCUAGAAAACAUG
binding signal [16]: 2.92 log2 enrichment (interaction score)

GGCUAGAACUAGUGGAUCCCCCGGCGCCCGGCGGCUCGAGCCCGGGUAAGGGUAAAUAGUCUGCAUGCCGCCGGGCGCCAUGCCUGCAGGUCGACUCUAGAAAACAUG
binding signal [14]: 2.63 log2 enrichment (interaction score)

GGCUAGAACUAGUGGAUCCCCCGGCGCCCGGCGGCUCGAGCCCGGGUAAGUGUACAUAGUCUGCAUGCCGCCGGGCGCCAUGCCUGCAGGUCGACUCUAGAAAACAUG
binding signal [17]: 2.37 log2 enrichment (interaction score)

GGCUAGAACUAGUGGAUCCCCCGGCGCCCGGCGGCUCGAGCCCGGGUAAGUGUAAAUCGUCUGCAUGCCGCCGGGCGCCAUGCCUGCAGGUCGACUCUAGAAAACAUG
binding signal [2]: 1.13 log2 enrichment (interaction score)
binding signal [18]: 4.55 log2 enrichment (interaction score)

GGCUAGAACUAGUGGAUCCCCCGGCGCCCGGCGGCUCGAGCCCGGGUAAGUGUUAAUAGUCUGCAUGCCGCCGGGCGCCAUGCCUGCAGGUCGACUCUAGAAAACAUG
binding signal [1]: 3.28 log2 enrichment (interaction score)

GGCUAGAACUAGUGGAUCCCCCGGCGCCCGGCGGCUCGAGCCCGGGUAAGUGUAAAUAGUCUGCAUGCCGCCGGGCGCCAUGCCUGCAGGUCGACUCUAGAAAACAUG
binding signal [13]: 3.98 log2 enrichment (interaction score)
binding signal [19]: 3.57 log2 enrichment (interaction score)
binding signal [17]: 4.11 log2 enrichment (interaction score)
binding signal [11]: 5 log2 enrichment (interaction score)
binding signal [20]: 2.33 log2 enrichment (interaction score)
binding signal [1]: 4.29 log2 enrichment (interaction score)
binding signal [14]: 4.59 log2 enrichment (interaction score)
binding signal [15]: 4.26 log2 enrichment (interaction score)

GGCUAGAACUAGUGGAUCCCCCGGCGCCCGGCGGCUCGAGCCCGGGUAAGUGUAUAUAGUCUGCAUGCCGCCGGGCGCCAUGCCUGCAGGUCGACUCUAGAAAACAUG
binding signal [17]: 1.47 log2 enrichment (interaction score)
